In PubChem BioAssay (Tox21):
Inconclusive results are not listed. A number with no mark means an inactive call. Calls of active or inactive are those of the source. Calls come from the whole dose curve; as a rule, active = well fitted cell-killing curve with a large enough effect in the repeat runs; inconclusive = weak or mixed curves; inactive = no such curve, though single readings can be large or run the other way.

Assay: qHTS assay to identify small molecule antagonists of the androgen receptor (AR) signaling pathway - cell viability counter screen (AID 743033; note: nearly all actives have a fitted effect of over 45% in size)
Conditions: AR-bla HEK293 viability, CellTiter-Glo luminescence, 16 h; series mostly up to 58.5 µM; activity change, negative = cytotoxicity: at the top concentration
Description: National Center for Advancing Translational Sciences [NCATS]
NIH Chemical Genomics Center [NCGC]
U.S. Environmental Protection Agency [EPA]
National Institutes of Environmental Health Sciences [NIEHS]
National Toxicology Program [NTP]
U.S. Food and Drug Administration [FDA]
Androgen receptor (AR), a nuclear hormone receptor, plays a critical role in AR-dependent prostate cancer and other androgen related diseases. Endocrine disrupting chemicals (EDCs) and their interactions with steroid hormone receptors like AR may cause disruption of normal endocrine function as well as interfere with metabolic homeostasis, reproduction, developmental and behavioral functions. To identify the compounds that inhibit AR signaling, GeneBLAzer AR-UAS-bla-GripTite cell line (Invitrogen, Carlsbad, CA, USA) containing a beta-lactamase reporter gene under control of an Upstream Activator Sequence (UAS) stably integrated into HEK293 cells was used to screen the Tox21 10K compound library. The cytotoxicity of the Tox21 compound library against the AR-bla cell line was tested in parallel by measuring the cell viability using CellTiter-Glo assay in the same wells.
Tox21 Assay Protocol Summary:
AR-bla cells were dispensed at 2,000 cells/5 uL of assay medium per well into black wall/clear-bottom 1536-well plates using a Multidrop Combi (ThermoFisher Scientific, Waltham, MA) dispenser. After the assay plates were incubated at a 37C and 5% CO2 for 4 hr, 23 nL of compounds dissolved in DMSO, positive controls or DMSO only was transferred to the assay plate by a Pintool station (Kalypsys, San Diego, CA), followed by addition of 1 uL of agonist (R1881) in culture medium using a Bioraptr Flying Reagent Dispenser (FRD) workstation (Beckman Coulter, Indianapolis, IN, USA). The plates were incubated at a 37C and 5% CO2 for 16 h. After 1 uL of LiveBLAzerTM B/G FRET substrate was added using a Bioraptr FRD, the plates were incubated at room temperature for 2 h and fluorescence intensity was measured by an Envision plate reader (PerkinElmer, Shelton, CT). For cell viability readout that measures cytotoxicity, 4 ul/well of CellTiter-Glo reagent was added into the assay plates using a Bioraptr FRD. After 30 min incubation at room temperature, the luminescence intensity in the plates was measured using a ViewLux (PerkinElmer) plate reader.
% is set by controls: 0 for no effect and ±100 for the full control effect; potency is the fitted concentration of half-maximal effect.

SMILES	activity change, negative = cytotoxicity	Potency
Cc1ccc2c(c1)[C@]13CCCC[C@@H]1[C@H](C2)N(C)CC3	-11.3%	–
Clc1ccc([C@@H]2C[C@H]3CC[C@@H]2N3)cn1	0.0524%	–
COc1cc(C[C@H](C)N)c(OC)cc1Br	-7.08% [at 78.9 µM]	–
CC[C@@H](O)C(C[C@@H](C)N(C)C)(c1ccccc1)c1ccccc1	6.53% [at 78.9 µM]	–
CN1C2CCC1CC(OC(c1ccccc1)c1ccc(Cl)cc1)C2 (stereo not drawn)	–	15.1 µM (active)
C[C@]12CC[C@H]3[C@@H](CCC4=CC(=O)CC[C@@]43C)[C@@H]1CC[C@@H]2OC(=O)CCc1ccccc1	0.782%	–
CNC(C)[C@@H]1CC[C@@H](N)[C@@H](O[C@H]2[C@H](O)[C@@H](O[C@H]3OC[C@](C)(O)[C@H](NC)[C@H]3O)[C@H](N)C[C@@H]2N)O1 (stereo partly drawn)	-29.1% [at 27 µM]	–
CCC(=O)O[C@H]1[C@@H](N2CCCCC2)C[C@H]2[C@@H]3CC[C@H]4C[C@H](OC(C)=O)[C@@H](N5CCCCC5)C[C@]4(C)[C@H]3CC[C@@]21C	8.61%	–
CCC(=O)O[C@](Cc1ccccc1)(c1ccccc1)[C@H](C)CN(C)C	4.89%	–
O=C(O)c1ccccc1[O-].O=C(O)c1ccccc1[O-].[Zn+2]	-25.8%	–
CN1CCN=C(c2ccccc2)c2cc(Cl)ccc21	0.0595%	–
CC(=O)O[C@H]1C[C@H](O[C@H]2[C@@H](O)C[C@H](O[C@H]3[C@@H](O)C[C@H](OC4CC[C@@]5(C)C(CC[C@@H]6[C@@H]5CC[C@]5(C)[C@@H](C7=CC(=O)OC7)[C@@H](O)C[C@]65O)C4)O[C@@H]3C)O[C@@H]2C)O[C@H](C)[C@H]1O[C@@H]1O[C@H](CO)[C@@H](O)[C@H](O)[C@H]1O (stereo partly drawn)	–	0.601 µM (active)
C#C[C@]1(OC(=O)CCCCCC)CC[C@H]2[C@@H]3CCC4=CC(=O)CC[C@@H]4[C@H]3CC[C@@]21C	-13.7%	–
